Experimental data: PMC9911399, “Two distinct binding modes provide the RNA-binding protein RbFox with extraordinary sequence specificity”
Residue numbers refer to the chain shown, from its start. In all, about 16,000 sequences were measured (“ka relative to ugcaugu”: median about 0.096, highest 2% from about 0.35 on). For the sample, the highest values were picked, then their nearest neighbours and some sequences at random.

T1: RBFOX1 RRM RbFoxmut (Fox-RRM*) (Homo sapiens, UniProt Q9NWB1 109-208, R118D;E147R;N151S;E152T)
T1 sequence: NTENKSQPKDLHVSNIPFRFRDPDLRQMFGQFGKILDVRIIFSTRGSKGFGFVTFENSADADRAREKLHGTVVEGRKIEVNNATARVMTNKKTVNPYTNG

B1: GCUCCGG (DNA:RNA)
RNA: GGGAGACCGGAAUUCAGAUUGUCCGCUCCGGUUAAAUCCCGUCGUAGCCACCA
DNA 1: CAATCTGAATTCCGGTCTCCC
DNA 2: TGGTGGCTACGACGGGATT
B2: AUCUGAU (DNA:RNA)
RNA: GGGAGACCGGAAUUCAGAUUGUCCAUCUGAUUUAAAUCCCGUCGUAGCCACCA
DNA 1: CAATCTGAATTCCGGTCTCCC
DNA 2: TGGTGGCTACGACGGGATT
B3: UCGGCUA (DNA:RNA)
RNA: B1 RNA with G25U, U27G, C28G, G30U, G31A
DNA 1: CAATCTGAATTCCGGTCTCCC
DNA 2: TGGTGGCTACGACGGGATT
B4: AAGGAAC (DNA:RNA)
RNA: B2 RNA with U26A, C27G, U28G, G29A, U31C
DNA 1: CAATCTGAATTCCGGTCTCCC
DNA 2: TGGTGGCTACGACGGGATT
B5: GCCACUG (DNA:RNA)
RNA: B1 RNA with U27C, C28A, G30U
DNA 1: CAATCTGAATTCCGGTCTCCC
DNA 2: TGGTGGCTACGACGGGATT
B6: AAGCCCU (DNA:RNA)
RNA: B2 RNA with U26A, C27G, U28C, G29C, A30C
DNA 1: CAATCTGAATTCCGGTCTCCC
DNA 2: TGGTGGCTACGACGGGATT
B7: CGAACAU (DNA:RNA)
RNA: B2 RNA with A25C, U26G, C27A, U28A, G29C
DNA 1: CAATCTGAATTCCGGTCTCCC
DNA 2: TGGTGGCTACGACGGGATT
B8: GCCGAGU (DNA:RNA)
RNA: B1 RNA with U27C, C28G, C29A, G31U
DNA 1: CAATCTGAATTCCGGTCTCCC
DNA 2: TGGTGGCTACGACGGGATT
B9: CUUGAUA (DNA:RNA)
RNA: B2 RNA with A25C, C27U, U28G, G29A, A30U, U31A
DNA 1: CAATCTGAATTCCGGTCTCCC
DNA 2: TGGTGGCTACGACGGGATT
B10: AGCGCUC (DNA:RNA)
RNA: B2 RNA with U26G, U28G, G29C, A30U, U31C
DNA 1: CAATCTGAATTCCGGTCTCCC
DNA 2: TGGTGGCTACGACGGGATT
B11: ACCCAAG (DNA:RNA)
RNA: B2 RNA with U26C, U28C, G29A, U31G
DNA 1: CAATCTGAATTCCGGTCTCCC
DNA 2: TGGTGGCTACGACGGGATT
B12: GUGUGAA (DNA:RNA)
RNA: B2 RNA with A25G, C27G, U31A
DNA 1: CAATCTGAATTCCGGTCTCCC
DNA 2: TGGTGGCTACGACGGGATT
B13: GUGAAUG (DNA:RNA)
RNA: B1 RNA with C26U, U27G, C28A, C29A, G30U
DNA 1: CAATCTGAATTCCGGTCTCCC
DNA 2: TGGTGGCTACGACGGGATT
B14: GUGAAUU (DNA:RNA)
RNA: B2 RNA with A25G, C27G, U28A, G29A, A30U
DNA 1: CAATCTGAATTCCGGTCTCCC
DNA 2: TGGTGGCTACGACGGGATT
B15: AAAUCUU (DNA:RNA)
RNA: B2 RNA with U26A, C27A, G29C, A30U
DNA 1: CAATCTGAATTCCGGTCTCCC
DNA 2: TGGTGGCTACGACGGGATT
B16: UGAGAAU (DNA:RNA)
RNA: B2 RNA with A25U, U26G, C27A, U28G, G29A
DNA 1: CAATCTGAATTCCGGTCTCCC
DNA 2: TGGTGGCTACGACGGGATT
B17: GCUUAUG (DNA:RNA)
RNA: B1 RNA with C28U, C29A, G30U
DNA 1: CAATCTGAATTCCGGTCTCCC
DNA 2: TGGTGGCTACGACGGGATT
B18: CCUACGU (DNA:RNA)
RNA: B1 RNA with G25C, C28A, G31U
DNA 1: CAATCTGAATTCCGGTCTCCC
DNA 2: TGGTGGCTACGACGGGATT
B19: CACCCGC (DNA:RNA)
RNA: B1 RNA with G25C, C26A, U27C, G31C
DNA 1: CAATCTGAATTCCGGTCTCCC
DNA 2: TGGTGGCTACGACGGGATT
B20: UACUGGU (DNA:RNA)
RNA: B2 RNA with A25U, U26A, A30G
DNA 1: CAATCTGAATTCCGGTCTCCC
DNA 2: TGGTGGCTACGACGGGATT

biological target: T1, RBFOX1 RRM RbFoxmut (Fox-RRM*); assay: EMSA; HiTS-Eq, 1 nM pool, 10 min; buffer printed only for the single-RNA assays: 10 mM Tris pH 7.5, 150 mM NaCl, 3.4 mM EDTA, 0.001% NP-40, 30 C; conditions: tags: His6 N-terminal (pET28a); label: 5' 32P
In short: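 A pool of RNA with 7 randomized nucleotides, 5′-radiolabelled and with DNA-annealed flanks, was equilibrated at 1 nM for 10 min in 50 µL with purified RbFox RRM, wild type or mutant, across increasing protein concentrations. Free RNA was separated by 8% native PAGE, excised, reverse-transcribed, barcoded by PCR and sequenced. Relative association constants were obtained from read-count changes of each RNA species versus the control reaction and normalised to the cognate motif.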

| Binder | binding signal |
| --- | --- |
| B1 | 0.0646 KA relative to UGCAUGU |
| B2 | 0.0592 KA relative to UGCAUGU |
| B3 | 0.106 KA relative to UGCAUGU |
| B4 | 0.057 KA relative to UGCAUGU |
| B5 | 0.101 KA relative to UGCAUGU |
| B6 | 0.0868 KA relative to UGCAUGU |
| B7 | 0.0626 KA relative to UGCAUGU |
| B8 | 0.123 KA relative to UGCAUGU |
| B9 | 0.134 KA relative to UGCAUGU |
| B10 | 0.0471 KA relative to UGCAUGU |
| B11 | 0.0886 KA relative to UGCAUGU |
| B12 | 0.132 KA relative to UGCAUGU |
| B13 | 1.45 KA relative to UGCAUGU |
| B14 | 0.118 KA relative to UGCAUGU |
| B15 | 0.0581 KA relative to UGCAUGU |
| B16 | 0.092 KA relative to UGCAUGU |
| B17 | 0.142 KA relative to UGCAUGU |
| B18 | 0.146 KA relative to UGCAUGU |
| B19 | 0.0852 KA relative to UGCAUGU |
| B20 | 0.103 KA relative to UGCAUGU |
